# Target: AT4G31550 (Arabidopsis thaliana, UniProt Q9SV15 228-325)
# Assay: DPI-ELISA; DPI-ELISA, streptavidin 384-well plate, 1-2 pmol biotinylated dsDNA per well, crude native E. coli extract, anti-His detection; buffer as in Brand et al. [46],; high values mean tight binding
# Conditions: tags: C-terminal His (pET-DEST42); label: 5' biotin on forward strand; dsDNA, one strand shown
# Chain of AT4G31550 (Q9SV15 228-325): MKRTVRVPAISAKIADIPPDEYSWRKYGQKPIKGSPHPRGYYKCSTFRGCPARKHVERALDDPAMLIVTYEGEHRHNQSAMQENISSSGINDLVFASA
row,Sequence,binding signal
1,AAAAAAGGACGTCTTCGGTATGAGTGAAAA,0.815 ± 0.163 absorbance
2,AAAAAAACACCTGTATAGCATGGACGAAAA,0.73 ± 0.0707 absorbance
3,AAAAAATTAGCTTATCCTTGCTTGTGAAAA,0.655 ± 0.134 absorbance
4,AAAAAACTCCCTCTCCTCTGTCTTCCAAAA,0.635 ± 0.106 absorbance
5,AAAAAATACATTTGACTTTGGGTTTCAAAA,3.4 ± 0.297 absorbance
6,AAAAAACTACTACCTTTGCCTAAGCGAAAA,0.685 ± 0.0919 absorbance
7,AAAAAATTTCTATTTCATCTTTGCCCAAAA,0.72 ± 0.156 absorbance
8,AAAAAATATGCTACTCCACCTTGATGAAAA,0.67 ± 0.156 absorbance
9,AAAAAATTCTAGCTTTTAACTTTAGCAAAA,0.6 ± 0.141 absorbance
10,AAAAAAACCCGTGCCTGCCTATTGCAAAAA,0.395 ± 0.0495 absorbance
11,AAAAAACCTTACTGTTGATTCTGGTTAAAA,0.635 ± 0.134 absorbance
12,AAAAAAGTGCGTTCACGCTTGTATCTAAAA,0.69 ± 0.17 absorbance
13,AAAAAAGACCGCAGCAAGAATTAAATAAAA,0.49 ± 0.141 absorbance
14,AAAAAACTAGGTATCGGTAGGCGCCGAAAA,0.6 ± 0.0849 absorbance
15,AAAAAATGGATCTTTACTTTAGGCCAAAAA,0.92 ± 0.424 absorbance
16,AAAAAATTTGCGCTTCATCCTGCCCCAAAA,0.715 ± 0.106 absorbance
17,AAAAAACGCAACTCCGGATGTGGGGTAAAA,0.545 ± 0.0636 absorbance
18,AAAAAAGCTTTCAACATCTGCGTCCAAAAA,0.42 ± 0.0424 absorbance
19,AAAAAAAATTAGTCTCTTCGTCTCCCAAAA,0.575 ± 0.106 absorbance
20,AAAAAAGGTCTGGACGATCACCGGGAAAAA,0.565 ± 0.12 absorbance
21,AAAAAACATAACCGCAAAATCCCTACAAAA,0.545 ± 0.0919 absorbance
22,AAAAAACCCTAACGAATGCTTTTCGGAAAA,0.66 ± 0.0849 absorbance
23,AAAAAAAGGTCATTGCTGCTGGTGTTAAAA,0.735 ± 0.106 absorbance
24,AAAAAACGCATCATAGCTACGCCCCAAAAA,0.62 ± 0.0849 absorbance

# — PMC3795721, “Screening for Protein-DNA Interactions by Automatable DNA-Protein Interaction ELISA”
